Results: paper PMC4053984, “DNA binding specificities of the long zinc-finger recombination protein PRDM9”

These sequences were tested against PRDM9Cst (Mus musculus (CAST/EiJ)) (assay: competition EMSA; competition against biotin-labeled 75-bp Hlx1 B6 oligo; 10 mM Tris pH 7.5, 50 mM KCl, 1 mM DTT, 50 ng/ul poly(dI/dC), 0.05% NP-40, crude E. coli extract 3 ul in 20 ul; 1 h with unlabeled competitor, then 4 h with biotin-labeled 75-bp Hlx1; temperature not stated; high values mean tight binding). Conditions: tags: N-terminal His tag (pBAD/HisB); dsDNA, one strand shown.
Chain of PRDM9Cst (Mus musculus (CAST/EiJ)) (chain, as listed by the source): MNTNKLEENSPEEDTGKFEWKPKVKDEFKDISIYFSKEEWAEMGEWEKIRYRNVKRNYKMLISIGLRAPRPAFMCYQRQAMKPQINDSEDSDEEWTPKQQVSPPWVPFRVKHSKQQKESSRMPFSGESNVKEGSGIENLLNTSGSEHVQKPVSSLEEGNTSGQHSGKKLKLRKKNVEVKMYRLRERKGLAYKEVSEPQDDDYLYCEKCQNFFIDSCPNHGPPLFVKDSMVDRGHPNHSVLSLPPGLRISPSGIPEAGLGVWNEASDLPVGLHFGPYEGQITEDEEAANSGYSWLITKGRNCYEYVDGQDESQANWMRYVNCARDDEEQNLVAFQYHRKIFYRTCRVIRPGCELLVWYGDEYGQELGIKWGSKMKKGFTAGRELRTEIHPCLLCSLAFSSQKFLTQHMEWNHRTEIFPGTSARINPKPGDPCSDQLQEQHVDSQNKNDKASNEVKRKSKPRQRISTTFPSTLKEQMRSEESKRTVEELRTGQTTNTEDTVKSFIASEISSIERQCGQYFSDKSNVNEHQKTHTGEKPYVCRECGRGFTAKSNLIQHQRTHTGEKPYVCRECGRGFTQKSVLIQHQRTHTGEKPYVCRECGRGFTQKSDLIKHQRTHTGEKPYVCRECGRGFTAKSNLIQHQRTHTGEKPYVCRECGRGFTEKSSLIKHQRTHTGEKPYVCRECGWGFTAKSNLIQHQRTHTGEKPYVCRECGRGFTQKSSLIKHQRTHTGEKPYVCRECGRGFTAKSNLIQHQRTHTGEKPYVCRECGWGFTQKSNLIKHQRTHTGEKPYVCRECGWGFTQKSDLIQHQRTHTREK

Sequence | binding signal
ATAGTGTGAAGACTTGGACCCTGCCCTTTCTTT | -0.1 Bmut (0 = wild type, -1 = scrambled)
ATAGTGTGCAGACTTGGACCCTGCCCTTCCTTT | -0.1 Bmut (0 = wild type, -1 = scrambled)
ATAGTGTGCAGACTTGGACCCTGCCCTTTCTTA | 0.13 Bmut (0 = wild type, -1 = scrambled)
ATAGTGTTCAGACTTGGACCCTGCCCTTTCTTT | -0.4 Bmut (0 = wild type, -1 = scrambled)
ATAGTGTGCAGACTTGGACCCTGCCCTTTCTTC | 0.14 Bmut (0 = wild type, -1 = scrambled)
ATAGTGTGCAGACTTGGACCGTGCCCTTTCTTT | 0.06 Bmut (0 = wild type, -1 = scrambled)
CTAGTGTGCAGACTTGGACCCTGCCCTTTCTTT | -0.1 Bmut (0 = wild type, -1 = scrambled)
ATAGTGTGTAGACTTGGACCCTGCCCTTTCTTT | 0 Bmut (0 = wild type, -1 = scrambled)
